{"source": "PubChem BioAssay AID1159580", "about": "(chemical genetic matrix, 2015)", "assay": "chemical genetic growth profiling, strain panel (AID 1159580);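 note: tested at 20 µM; growth read once vehicle control cultures reached saturation at 30 °C; 1 = growth at the plate median or of vehicle wells; lower values mean less growth of the strain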", "conditions": "S. cerevisiae deletion strains, growth OD", "note": "About 2,000 (36%) of roughly 5,500 compounds were called active. Not shown: some 18% with an inconclusive outcome. This is one part of the list. Values without a mark were called inactive. Cut-off read from the data, not from the text of the source: active = normalized growth mostly below about 0.91 (no sharp cut-off); inconclusive = no clear call, values can overlap the other calls; inactive = mostly above about 0.92."}
{"smiles": "CCCCCCCC1CCC/C1=N/OC(=O)c1cccs1", "note": "(stereo unspecified)", "values": [{"measurement": "normalized growth", "setting": "locus YAR019C, strain CDC15, active compounds read low", "result": 1.01}, {"measurement": "normalized growth", "setting": "locus YBL105C, strain PKC1, active compounds read low", "result": 1.01}, {"measurement": "normalized growth", "setting": "locus YBR135W, strain CKS1, active compounds read low", "result": 1.01}, {"measurement": "normalized growth", "setting": "locus YBR136W, strain MEC1, active compounds read low", "result": 1}, {"measurement": "normalized growth", "setting": "locus YBR160W, strain CDC28, active compounds read low", "result": 0.997}, {"measurement": "normalized growth", "setting": "locus YDL017W, strain CDC7, active compounds read low", "result": 0.995}, {"measurement": "normalized growth", "setting": "locus YDL028C, strain MPS1, active compounds read low", "result": 0.999}, {"measurement": "normalized growth", "setting": "locus YDL101C, strain DUN1, active compounds read low", "result": 0.973}, {"measurement": "normalized growth", "setting": "locus YDL108W, strain KIN28, active compounds read low", "result": 0.996}, {"measurement": "normalized growth", "setting": "locus YDL132W, strain cdc53, active compounds read low", "result": 0.991}, {"measurement": "normalized growth", "setting": "locus YDL214C, strain PRR2, active compounds read low", "result": 0.965}, {"measurement": "normalized growth", "setting": "locus YDR052C, strain DBF4, active compounds read low", "result": 0.983}, {"measurement": "normalized growth", "setting": "locus YDR054C, strain cdc34, active compounds read low", "result": 0.989}, {"measurement": "normalized growth", "setting": "locus YDR226W, strain ADK1, active compounds read low", "result": 0.996}, {"measurement": "normalized growth", "setting": "locus YDR477W, strain SNF1, active compounds read low", "result": 0.957}, {"measurement": "normalized growth", "setting": "locus YER123W, strain YCK3, active compounds read low", "result": 0.947}, {"measurement": "normalized growth", "setting": "locus YER133W, strain GLC7, active compounds read low", "result": 0.97}, {"measurement": "normalized growth", "setting": "locus YFL009W, strain cdc4, active compounds read low", "result": 0.992}, {"measurement": "normalized growth", "setting": "locus YFL029C, strain CAK1, active compounds read low", "result": 1.01}, {"measurement": "normalized growth", "setting": "locus YFR003C, strain YPI1, active compounds read low", "result": 1.01}, {"measurement": "normalized growth", "setting": "locus YFR019W, strain FAB1, active compounds read low", "result": 0.938}, {"measurement": "normalized growth", "setting": "locus YFR028C, strain CDC14, active compounds read low", "result": 0.98}, {"measurement": "normalized growth", "setting": "locus YGR040W, strain KSS1, active compounds read low", "result": 0.967}, {"measurement": "normalized growth", "setting": "locus YGR052W, strain FMP48, active compounds read low", "result": 0.988}, {"measurement": "normalized growth", "setting": "locus YGR092W, strain DBF2, active compounds read low", "result": 0.906}, {"measurement": "normalized growth", "setting": "locus YHR030C, strain SLT2, active compounds read low", "result": "0.763 (active)"}, {"measurement": "normalized growth", "setting": "locus YHR079C, strain IRE1, active compounds read low", "result": 0.871}, {"measurement": "normalized growth", "setting": "locus YHR082C, strain KSP1, active compounds read low", "result": 1.07}, {"measurement": "normalized growth", "setting": "locus YHR205W, strain SCH9, active compounds read low", "result": 0.753}, {"measurement": "normalized growth", "setting": "locus YIL147C, strain SLN1, active compounds read low", "result": 0.992}, {"measurement": "normalized growth", "setting": "locus YJL095W, strain BCK1, active compounds read low", "result": 0.91}, {"measurement": "normalized growth", "setting": "locus YJL128C, strain PBS2, active compounds read low", "result": 1.01}, {"measurement": "normalized growth", "setting": "locus YJL157C, strain FAR1, active compounds read low", "result": 0.967}, {"measurement": "normalized growth", "setting": "locus YJR016C, strain ILV3, active compounds read low", "result": 0.99}, {"measurement": "normalized growth", "setting": "locus YJR066W, strain TOR1 (second series), active compounds read low", "result": 0.934}, {"measurement": "normalized growth", "setting": "locus YJR066W, strain TOR1, active compounds read low", "result": 0.986}, {"measurement": "normalized growth", "setting": "locus YKL048C, strain ELM1, active compounds read low", "result": 0.985}, {"measurement": "normalized growth", "setting": "locus YKL067W, strain YNK1, active compounds read low", "result": 0.939}, {"measurement": "normalized growth", "setting": "locus YKL101W, strain HSL1, active compounds read low", "result": 0.934}, {"measurement": "normalized growth", "setting": "locus YKL193C, strain SDS22, active compounds read low", "result": 1.02}, {"measurement": "normalized growth", "setting": "locus YKL203C, strain TOR2, active compounds read low", "result": 1}, {"measurement": "normalized growth", "setting": "locus YLR113W, strain HOG1, active compounds read low", "result": "0.739 (active)"}, {"measurement": "normalized growth", "setting": "locus YLR133W, strain CKI1, active compounds read low", "result": 0.96}, {"measurement": "normalized growth", "setting": "locus YLR403W, strain SFP1, active compounds read low", "result": 0.945}, {"measurement": "normalized growth", "setting": "locus YML070W, strain DAK1, active compounds read low", "result": 0.902}, {"measurement": "normalized growth", "setting": "locus YMR001C, strain CDC5, active compounds read low", "result": 1.02}, {"measurement": "normalized growth", "setting": "locus YMR205C, strain PFK2 (second series), active compounds read low", "result": 0.944}, {"measurement": "normalized growth", "setting": "locus YMR277W, strain FCP1, active compounds read low", "result": 1.03}, {"measurement": "normalized growth", "setting": "locus YNL006W, strain LST8, active compounds read low", "result": 1.01}, {"measurement": "normalized growth", "setting": "locus YNL020C, strain ARK1, active compounds read low", "result": 0.896}, {"measurement": "normalized growth", "setting": "locus YNL161W, strain CBK1, active compounds read low", "result": 1.02}, {"measurement": "normalized growth", "setting": "locus YNL183C, strain NPR1, active compounds read low", "result": 0.944}, {"measurement": "normalized growth", "setting": "locus YNL207W, strain RIO2, active compounds read low", "result": 0.976}, {"measurement": "normalized growth", "setting": "locus YNL222W, strain SSU72, active compounds read low", "result": 1.02}, {"measurement": "normalized growth", "setting": "locus YNL307C, strain MCK1 (second series), active compounds read low", "result": 0.901}, {"measurement": "normalized growth", "setting": "locus YOL078W, strain AVO1, active compounds read low", "result": 1.02}, {"measurement": "normalized growth", "setting": "locus YOL136C, strain PFK27, active compounds read low", "result": 0.961}, {"measurement": "normalized growth", "setting": "locus YOR061W, strain CKA2, active compounds read low", "result": 0.88}, {"measurement": "normalized growth", "setting": "locus YOR119C, strain RIO1, active compounds read low", "result": 1.03}, {"measurement": "normalized growth", "setting": "locus YOR231W, strain MKK1, active compounds read low", "result": 0.859}, {"measurement": "normalized growth", "setting": "locus YOR329C, strain SCD5, active compounds read low", "result": 1.02}, {"measurement": "normalized growth", "setting": "locus YPL031C, strain PHO85, active compounds read low", "result": 0.935}, {"measurement": "normalized growth", "setting": "locus YPL153C, strain RAD53, active compounds read low", "result": 0.937}, {"measurement": "normalized growth", "setting": "locus YPL204W, strain HRR25, active compounds read low", "result": 0.919}, {"measurement": "normalized growth", "setting": "locus YPL209C, strain IPL1, active compounds read low", "result": 1}, {"measurement": "normalized growth", "setting": "locus YPL256C, strain CLN2, active compounds read low", "result": "0.858 (active)"}, {"measurement": "normalized growth", "setting": "locus YPR025C, strain CCL1, active compounds read low", "result": 1.02}, {"measurement": "normalized growth", "setting": "locus YPR106W, strain ISR1, active compounds read low", "result": 0.999}, {"measurement": "normalized growth", "setting": "locus YPR111W, strain DBF20, active compounds read low", "result": 0.991}, {"measurement": "normalized growth", "setting": "strain NNK1, active compounds read low", "result": 0.987}, {"measurement": "normalized growth", "setting": "strain TSCII, active compounds read low", "result": 0.995}]}
